From PubChem BioAssay
G9a block = qHTS Assay for Inhibitors of Histone Lysine Methyltransferase G9a | Potency, µM (series often up to 102 µM), most hits filed as inhibitors | actives 8.8% (n = 350,000) | Histone-lysine N-methyltransferase EHMT2 (Homo sapiens), Q96KQ7 | G9a H3K9 monomethylation, AlphaScreen, 2 h; also: nearly all actives have a fitted effect of over 75% in size
Target sequence (Q96KQ7 913-1193 limits assumed): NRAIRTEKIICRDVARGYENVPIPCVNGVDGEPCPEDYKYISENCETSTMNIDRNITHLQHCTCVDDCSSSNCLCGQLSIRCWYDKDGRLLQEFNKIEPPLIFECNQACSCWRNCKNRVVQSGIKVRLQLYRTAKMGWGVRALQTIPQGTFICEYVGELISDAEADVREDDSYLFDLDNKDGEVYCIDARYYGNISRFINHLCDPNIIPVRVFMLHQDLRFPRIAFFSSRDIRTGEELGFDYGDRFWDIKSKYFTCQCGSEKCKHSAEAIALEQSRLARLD
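AlphaScreen read-out: biotin-H3K9 peptide (500 nM) methylation by 20 nM enzyme with 20 uM SAM, 2 h at room temperature after 15 min compound preincubation; anti-monomethyl H3K9 antibody plus donor/acceptor beads, 10 min dark.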
BAZ2B inh = qHTS Assay for Inhibitors of BAZ2B. Bromodomain adjacent to zinc finger domain protein 2B (Homo sapiens), Q9UIF8. Potency, µM (top dose mostly 114 µM), actives largely listed as inhibitors. actives 4.4% (n = 360,000). AlphaScreen BAZ2B-H3K14Ac peptide displacement. AID 504333, 2011; also: nearly all actives have a fitted effect of over 60% in size
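Multi-concentration screen (max 110 uM) measuring displacement of acetylated histone H3 peptide from BAZ2B by AlphaScreen, using 50 nM protein, 50 nM peptide and 10 ug/mL streptavidin donor plus Ni-chelate acceptor beads.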
HP1b chromo inh = HTS for Inhibitors of HP1-beta Chromodomain Interactions with Methylated Histone Tails. Chromobox protein homolog 1 (Homo sapiens), P83916. AlphaScreen HP1-beta / biotin-H3K9me3 peptide binding. Potency, µM (series often up to 114 µM), most hits filed as inhibitors. actives 0.56% (n = 390,000). AID 540317, 2011; also: nearly all actives have a fitted effect of over 70% in size
Target sequence (P83916 whole entry, looked up): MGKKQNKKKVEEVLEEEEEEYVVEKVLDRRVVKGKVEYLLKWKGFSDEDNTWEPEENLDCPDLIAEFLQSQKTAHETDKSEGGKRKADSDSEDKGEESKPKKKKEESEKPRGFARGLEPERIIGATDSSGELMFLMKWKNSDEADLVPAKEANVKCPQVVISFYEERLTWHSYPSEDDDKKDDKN
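Compound inhibition of the preformed complex between 50 nM HP1-beta and 50 nM biotinylated H3K9me3 peptide was read by AlphaScreen. Buffer was PBS pH 7.4 with 0.01% Tween-20. Incubations ran 30 min at room temperature, with 10 ug/mL donor/acceptor beads.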
CtBP-E1A blk = qHTS Assay for Inhibitors of the CtBP/E1A Interaction. CtBP / adenovirus E1A interaction (AlphaScreen). AlphaScreen GST-E1A/His-CtBP binding, 1536-well; stronger effect = lower value. activity change, % (test concentration not listed). actives 0.49% (n = 340,000); in the data active = activity change below about -65%; inconclusive = mostly about -30% to -63%
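AlphaScreen with 125 nM GST-E1A and 125 nM His-CtBP (5X stocks) in Tris pH 8.0, 300 mM NaCl, BSA, Tween 20, TCEP. Compounds preincubated 2 h at 37 deg C, then glutathione donor/nickel acceptor beads added for 1 h at 37 deg C in dark.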
JMJD2A Tudor = qHTS Assay for Inhibitors of JMJD2A-Tudor Domain. Lysine-specific demethylase 4A (Homo sapiens), O75164. AlphaScreen JMJD2A-Tudor / H3K4me3 peptide binding. Potency, µM (titrated, usually from 114 µM), hits mostly inhibitors. actives 4.4% (n = 390,000). AID 504339, 2011; also: nearly all actives have a fitted effect of over 50% in size
Six1-Eya2 inh = qHTS Assay for Inhibitors of the Six1/Eya2 Interaction; activity change, % (no concentration beside the values); AID 651725, 2012; actives 0.56% (n = 360,000); AlphaScreen GST-Six1/His-Eya2 binding, biochemical; stronger effect = lower value; in the data active = activity change below about -65%; inconclusive = mostly about -30% to -63%
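GST-Six1 + His-Eya2 (5X stock: 250/500 nM); Tris pH 8.0, 300 mM NaCl, 0.05% BSA, 0.02% Tween 20; GSH donor/Ni acceptor beads; 1 h 37 °C dark; AlphaScreen readout.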
Numbers stand for hits; i = inactive; ? = inconclusive; nt = not tested or not shown; ! = not active in a repeat; [ ] = remark or other dose. The list is not random: actives were taken first. Their share in the collection is about 10%. Unless noted, calls follow the shape of the dose curve; as a rule, active = well fitted inhibition curve with a large enough effect; inconclusive = small, poorly fitted or top-dose-only effect; inactive = no such curve, though single readings can be large or run the other way.

SMILES	G9a block	BAZ2B inh	HP1b chromo inh	CtBP-E1A blk	JMJD2A Tudor	Six1-Eya2 inh
COc1ccc(CNC(=O)CN2C(=O)CSc3ccc(S(=O)(=O)N4CCCC4)cc32)cc1	i	i	i	nt	i	nt
CC(C)OC(=O)C(CC(=O)O)NCc1ccccc1 (stereo unspecified)	?	i	?	i	11µM	i
Cc1ccc2cc(C(c3nnnn3C3CCCC3)N(Cc3cccnc3)Cc3ccco3)c(=O)[nH]c2c1 (stereo unspecified)	20µM	i	i	i	?	i
Cc1ccc(C(=O)/C=C/c2c[nH]c3ccccc23)cc1	i[12.7 µM]	?	i	i	i	i
Cc1cc(C)n2c(SCC(O)=C(C#N)c3nc4ccccc4[nH]3)nnc2n1	nt	nt	i	i	i	i
Cc1ccc2c(C)c(C(=O)N(Cc3ccc(N(C)C)cc3)C3CCS(=O)(=O)C3)oc2c1 (stereo unspecified)	nt	12.6µM	?	?	25.1µM	?
O=C(O)c1ccccc1N/N=C/c1cc(Br)cc(Br)c1O	nt	45µM	i	i	?	i
COc1ccc(S(=O)(=O)NCc2ccccn2)cc1NC(=O)c1ccc(Cl)cc1	i	i	i	i	3.5µM	i
COc1ccc(-c2cc(C(F)(F)F)c(C#N)c(SCC(=O)Nc3ccc(F)cc3)n2)cc1	i	i	i	nt	i	nt
Cn1cccc1CC(=O)N/N=C\c1cccs1	nt	50µM	i	i	i	i
COc1cc(-c2nn3c(COc4ccccc4)nnc3s2)cc(OC)c1OC	5µM	i	?	i	i	i
COc1cc2nc(N(CCCN(C)C)C(=O)c3ccc(C(=O)c4ccccc4)cc3)sc2cc1OC	50µM	?	?	i	?	i
Oc1c(Br)cc(Br)c(/C=N/n2c(-c3ccccc3)n[nH]c2=S)c1Br	nt	50.1µM	?	i	7.94µM	i
O=C(Cc1ccc(F)cc1)N[C@@H]1c2ccccc2CC[C@H]1OCc1ccccc1	nt	nt	i	i	i	i
Cc1ccc(OCCC(=O)OCC(=O)Nc2ccc3c(c2)OCCO3)cc1	i	i	i	i	i	i
COc1ccccc1N=c1scc(-c2ccc3c(c2)NC(=O)CO3)n1CC1CCCO1 (stereo unspecified)	?	45µM	?	i	?	i
COC(=O)c1cccc(-n2c(C)cc(C=O)c2C)c1	i	?	i	i	i	i
CCOC(=O)C1CCN(CC(O)COCc2ccc(Cl)cc2)CC1 (stereo unspecified)	i	i	i	nt	i	i
O=C(NNC(=S)NCc1ccco1)c1cccs1	?	i	i	i	?	i
S=c1[nH]nc(Nc2cccc3ccccc23)s1	0.32µM	?	40µM	i	18µM	i
CC(C)(C)NCCCCOc1ccc(F)cc1	i	i	i	i	i	i
CC(=O)c1cccc(S(=O)(=O)NCCCN2CCOCC2)c1	1.4µM	i	i	i	i	i
CNC(=S)NNc1nncc2ccccc12	2.51µM	i	i	i	i	i
COc1ccc(C(C)(O)c2nc(-c3ccncc3)cs2)cc1 (stereo unspecified)	nt	nt	nt	i	nt	i
Cn1c(=O)c2c(nc(SCC(=O)O)n2Cc2cccc(C(F)(F)F)c2)n(C)c1=O	14µM	i	i	i	i	i
SMILES	G9a block	BAZ2B inh	HP1b chromo inh	CtBP-E1A blk	JMJD2A Tudor	Six1-Eya2 inh
CC1CCCCN1c1nnc(N)s1 (stereo unspecified)	i	i	i	i	i	i
CC(O)c1n(C)c(Cl)c[n+]1C (stereo unspecified)	11.2µM	i	i	i	?	i
COc1ccc(CCn2cc3c(c2-c2ccccc2Br)c(=O)n(C)c(=O)n3C)cc1OC	?	i	i	nt	?	nt
O=C(NCCc1ccccc1)C(=O)c1c(-c2ccccc2)[nH]c2ccccc12	i	?	i	i	i	i
COc1ccc(NC(=O)c2ccc(C(=O)c3ccccc3)o2)cc1	i[2.33 µM]	i	i	i	i	i
CS(=O)(=O)C1=NN2C(=N)/C(=C\c3ccc(OC(=O)c4ccco4)cc3)C(=O)N=C2S1	45µM	50µM	i	nt	i	i
O=C1c2ccccc2NC(c2ccc(O)c(O)c2)N1c1ccccc1Cl (stereo unspecified)	45µM	40µM	i	nt	i	i
Cc1sc2ncnc(SCC(=O)NC(=O)NCc3ccco3)c2c1C	50µM	?	i	i	i	i
O=C(CN1C(=O)S/C(=C\c2ccc(F)cc2)C1=O)NCCCn1ccnc1	i	?	i	i	i	i
CCOC(=O)C(CC)Sc1ccc2nnc(-c3cccnc3)n2n1 (stereo unspecified)	?	i	i	i	i	i
Cc1ccc(S(=O)(=O)N2CCN(C(=O)COC(=O)COc3cccc(C(F)(F)F)c3)CC2)c(C)c1	nt	nt	i	nt	i	i
O=C(O)CSCc1nc2cccnc2n1C1CCCCC1	?	i	i	i	?	?
CC(C)n1c(-c2ccc(N(C)C)cc2)nc2ccccc21	39.8µM	39.8µM	?	i	56.2µM	?
CCC(=O)NC(=S)Nc1cccc(Cl)c1N1CCCCC1	i	i	i	i	i	i
CCOc1ccc(C(=O)c2cn(CC(=O)Nc3cccc(OC)c3)c3cc4c(cc3c2=O)OCCO4)cc1	i	i	i	nt	i	nt
COCCN1C(=O)CCC1(C)c1nnnn1-c1ccc2ccccc2c1 (stereo unspecified)	nt	nt	nt	i	nt	i
C=CCn1c(SC)nnc1-c1cccc([N+](=O)[O-])c1	i	i	i	i	i	i
Cc1[nH]c(=S)sc1Cc1ccc(F)cc1	2µM	i	i	i	39.8µM	i
O=C(NCC1COc2ccccc2O1)c1cc(S(=O)(=O)N2CCOCC2)c(Cl)cc1Cl (stereo unspecified)	32µM	i	i	i	i	i
COc1ccc(/C(O)=C2/C(=O)C(=O)N(CCCC(=O)O)C2c2ccc(OC)c(OC)c2)cc1 (stereo unspecified)	i[0.0925 µM]	i	i	i	i	i
Cc1cc(NCc2ccccn2)ccc1Br	25.1µM	50.1µM	i	i	8.91µM	i
